Compound activity deposited in PubChem BioAssay by National Center for Advancing Translational Sciences (NCATS).
An excerpt weighted towards active compounds, which were near 3.8% of everything screened.
HT1080 IDH1KD tx: qHTS for induction of synthetic lethality in tumor cells producing 2HG: qHTS for the HT-1080-IDH1KD cell line | HT-1080 IDH1 knockdown viability, ATP luminescence, 48 h | Potency, µM (doses to about 46.1 µM), for inactives: top-dose activity, negative = toxicity, usual class: cytotoxic | 360,000 tested, 2% active | AID 686971, 2013;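 further: 0% = DMSO wells and -100% = cell-free medium wells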
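In this qHTS, HT-1080 cells depleted of IDH1 are exposed for 48 h at 37 °C to compound titrations. Toxicity is scored from CellTiter-Glo luminescence, with DMSO as full viability and medium alone as none.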
TGFb inhibitor: qHTS for Inhibitors of TGF-b. HepG2 CAGA-GFP TGF-b/SMAD3 reporter, GFP fluorescence, 18 h; TGF-beta stimulated, 500 pg/mL final. Potency, µM (titrated, usually from 46.1 µM), for inactives: at the top dose activity, negative = inhibition, hits mostly inhibitors. 410,000 tested, 1.2% active. AID 588855, 2011; further: on the % scale 0 is the no-effect control and ±100 the full control effect; nearly all actives have a fitted effect of over 65% in size
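Inhibition of TGF-beta-driven CAGA-GFP reporter expression in HEPG2 cells is measured by cellular GFP fluorescence after 18 h stimulation with 500 pg/mL recombinant TGF-beta in 1% FBS medium at 37 degrees C.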
ATXN2 expr inh: Primary qHTS for Inhibitors of ATXN expression; HEK-293 ATXN2-luciferase reporter, luminescence, 24 h; Potency, µM (doses to about 57 µM), for inactives: top-dose activity change, negative = inhibition, most hits filed as inhibitors; 360,000 tested, 0.72% active; AID 1745845, 2022; further: on the % scale 0 is the no-effect control and ±100 the full control effect; nearly all actives have a fitted effect of over 55% in size
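qHTS (up to 57 uM final) was run with 24 h compound exposure of reporter cells at 37 °C. Each well was multiplexed: SteadyGlo luminescence measured ATXN2-luciferase expression after a fluorogenic Gly-Phe-AFC viability readout (25 uM final).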
ATXN viability: Viability Counterscreen for Primary qHTS for Inhibitors of ATXN expression; Potency, µM (series often up to 56.7 µM), most hits filed as cytotoxic; AID 651635, 2014; 400,000 tested, 0.49% active; S2 cells (HEK-293 line with an ATXN2-luciferase reporter) viability, CellTiter-Fluor protease fluorescence, 24 h; further: nearly all actives have a fitted effect of over 40% in size
HT1080NT lethal: qHTS for induction of synthetic lethality in tumor cells producing 2HG: qHTS for the HT-1080-NT fibrosarcoma cell line. HT-1080-NT fibrosarcoma viability, CellTiter-Glo ATP luminescence, 48 h. Potency, µM (top dose mostly 46.1 µM), without a hit: at the highest dose activity, negative = less viability, usual class: cytotoxic. 360,000 tested, 1.6% active. AID 686970, 2013;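 further: NT is the 2HG producing partner of a matched IDH1 knockdown line; 0% = DMSO-treated cells and -100% = media-only wells without cells; nearly all actives have a fitted effect of over 55% in size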
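750 cells/well, RPMI + 5% FBS; 2 h settle, compound pin-transfer, 48 h at 37 degrees C. CellTiter-Glo 10 min RT, luminescence. Normalized to DMSO and media-only wells.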
HepG2 viability: qHTS for Inhibitors of TGF-b: Cytotox Counterscreen | 410,000 tested, 0.76% active | HepG2 CAGA-GFP viability, ATP luminescence, 18 h | Potency, µM (top dose mostly 46.1 µM), for the others: at the top dose activity change, negative = cytotoxicity, most hits filed as cytotoxic | AID 588856, 2011
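CellTiter-Glo luminescence gave cytotoxicity after 18 hours at 37 degrees C. The cells were HepG2 CAGA-GFP in 1% FBS DMEM, stimulated with 500 pg/mL TGF-beta after compound addition. %Activity was normalised to no-cell wells (complete cell-killing) and DMSO (no toxicity), and curves were fitted and classified.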
Active calls of the source: *; i = inactive; ? = inconclusive; . = no result shown. The call rests on the fitted dose curve; in most records, active means well fitted curve in the direction sought with a large enough effect; inconclusive means small, poorly fitted or top-dose-only effect, or another doubt; inactive means no such curve, though single readings can be large; an effect the other way counts as inactive or inconclusive. Potency means the concentration at half of the fitted maximal effect.

SMILES	HT1080 IDH1KD tx	TGFb inhibitor	ATXN2 expr inh	ATXN viability	HT1080NT lethal	HepG2 viability
Cc1ccc([C@H]2Nc3ccc(S(=O)(=O)Nc4cccc(Cl)c4C)cc3[C@H]3C=CC[C@H]32)cc1	.	-21.5%	.	.	.	-34.4%
CC(C)Cc1nc2cc(NS(=O)(=O)N(C)C)cc(C(=O)N3CCOCC3)c2n1C	.	.	.	i	.	.
CCCc1nc2ccccc2c(=O)n1/N=C/c1c(C)[nH]n(-c2ccc(C)cc2)c1=O	18.4µM*	?	?	i	16.4µM*	-89.3%
Cc1ccc(Cl)cc1Nc1nc2ccccc2c2nncn12	.	2.3%	-8.7%	i	.	-21.0%
CC(=O)C1=C(c2ccc(Cl)c(Cl)c2)N(C(C)=O)n2c(C)nnc2S1	.	?	28.2µM*	?	.	7.94µM*
CCS(=O)(=O)c1ncc(Cl)c(C(=O)N(Cc2ccccc2)Cc2ccco2)n1	.	?	.	.	.	5.62µM*
COc1ccc(-c2csc3ncnc(Nc4ccc(OC)c(OC)c4)c23)cc1	.	10µM*	?	?	.	-41.1%
N#Cc1cccnc1N1CCN(C(=O)c2cccc3c2C(=O)c2ccc(-c4ccc(Cl)c(C(F)(F)F)c4)cc2S3(=O)=O)CC1	1.1%	0.8%	7.1%	i	9.3%	5.4%
Cc1nnsc1C(=O)Oc1ccccc1Cl	.	1.8%	10.8%	i	.	4.2%
COc1ccc(Cl)cc1NC(=O)c1noc2c1CCc1ccccc1-2	.	3.7%	-1.7%	i	.	-10.1%
COc1cc2[nH]c(=O)n(CCCC(=O)N3CC=C(c4ccccc4)CC3)c(=O)c2cc1OC	-0.5%	?	-9.2%	i	2.2%	-6.4%
COc1cccc(-c2ccnc(-n3ncc(C(=O)N(C)CCc4ccccn4)c3C)n2)c1	.	.	.	i	.	.
O=C(C1CCCCC1)N1CC(=O)N2CCCc3ccccc3C2C1 (stereo not drawn)	.	.	-14.2%	i	.	.
Cc1ccc(Nc2nc(NCc3ccco3)nc3nccnc23)cc1	.	10.1%	.	.	.	-1.1%
COc1ccc(CN2CCN(c3ccc(F)cc3)CC2)c(OC)c1OC	-22.8%	9.6%	-21.7%	i	0.3%	18.8%
Cc1ccc2c(c1)N(C(=O)N1CCC(C(=O)NCc3ccccc3F)CC1)CC(C)O2 (stereo not drawn)	.	12.6µM*	.	.	.	-48.4%
COC(=O)N/N=C/c1cc(Cl)c(OCc2ccccc2F)c(OC)c1	-26.9%	-11.0%	-26.3%	i	-29.1%	10µM*
O=[N+]([O-])c1ccc(/C=N/N=C/c2ccc([N+](=O)[O-])o2)o1	2.91µM*	?	16.8µM*	?	4.61µM*	-15.5%
O=C(O)c1ccc(CN2C(=O)c3cccc4c([N+](=O)[O-])ccc(c34)C2=O)cc1	?	59.1%	?	.	?	-7.7%
O=C(Nc1ccc(OC(F)F)cc1)c1ccccn1	1.7%	-3.8%	4.3%	i	4.6%	-13.6%
Cc1ccc2nc3cc([N+](=O)[O-])cc([N+](=O)[O-])c3cc2c1	-12.7%	7.1%	7.52µM*	7.94µM*	3.6%	-18.1%
CC(=O)Oc1ccc(N2C(=O)C3C(C2=O)C(C(=O)c2ccc(Cl)cc2)N2CCCC32)cc1 (stereo not drawn)	23.1µM*	?	?	i	?	-28.5%
Cc1ccc(CN2CCOc3ccc(CN4CCC(Oc5cccnc5)CC4)cc3C2)o1	.	.	.	i	.	.
CC1(C)CC1C(=O)Nc1ccc([N+](=O)[O-])cc1Br (stereo not drawn)	1.1%	12.8%	-0.9%	i	12.1%	-0.2%
